Out of some 68,000 compounds screened, about 2,700 (4%) showed an effect of 50% or more. The full list was thinned out, with strong results kept by preference.

For 31 molecules, INHIBITION results are on record in ChEMBL document CHEMBL4513216, “Probing the Open Global Health Chemical Diversity Library for Multistage-Active Starting Points for Next-Generation Antimalarials” (ACS Infect Dis, 2020).

In this experiment the test system is Plasmodium berghei. The experiment in a line: Screen against P. berghei liver stage (PbLuc), transformed with Luciferase, at 2uM. Particulars: tested at 2 uM. In kind it is functional, HepG2.
As to `CN1CCOC(CNCc2csc(C3CCCCC3)n2)C1` (stereo unspecified), the INHIBITION was determined as 16.84%.
For the molecule `CC(C)(Oc1ccc(F)cc1)C(=O)NCc1ccco1`, the INHIBITION was determined as 58.14%.
As for `CN(Cc1nccn1CC(F)(F)F)C(=O)c1cccc(N(C)C)c1`, the INHIBITION is 27.53%.
With `CCc1nccn1CCCNC(=O)c1cnn(-c2ccccc2OC)c1`, the INHIBITION is given as -9.69%.
For `O=C(c1ccc(-n2cnnn2)cc1)N1CCCC(n2ccnc2)C1` (stereo unspecified) the value was 43.79%; for `Cc1ccsc1C(O)CNC(=O)Cc1ccc(F)cc1` (stereo unspecified), 33.35%; for `CCOC(C)c1noc(CN(C)C(=O)c2ccncc2)n1` (stereo unspecified), 20.14%.
Regarding `CCCOc1ccc(CNC2CCCc3c2cnn3CC)cc1OC` (stereo unspecified), the INHIBITION is recorded as 33.01%.
With `CN(C)C(=O)CO[C@H]1CN(Cc2ccccc2)[C@@H]2CCCO[C@H]12`, the INHIBITION amounted to 45.56%.
Turning to `CC(NC(=O)c1ccc(=O)n(C)c1)c1ccccc1-n1cccn1` (stereo unspecified), the INHIBITION is 51.64%.
Regarding `COCCOCCCNC(=O)c1cc(Cl)cc2cccnc12`, the INHIBITION is listed as -18.52%.
For the molecule `Cc1cnn(C2CCCN(C(=O)c3ccc(N4CCCC4)nn3)C2)c1` (stereo unspecified), the INHIBITION is reported as -104.9%.
For `COC1[C@@H]2CC[C@H]1CN(c1nc(C)nc3ccsc13)C2` (stereo partly specified), the INHIBITION was -67.34%.
As to `Cc1cc(Cc2ccccc2C)cc(C2CCCNC2)n1` (stereo unspecified), the INHIBITION is reported as 54.02%.
With `Cc1ccc(OCC(O)COC2CCOCC2)c(Cl)c1` (stereo unspecified), the INHIBITION is -2.35%.
As for `CN(C)CCOCc1cncc2c1CCN(C(=O)c1cscn1)C2`, the INHIBITION amounted to -30.85%.
As for `O=c1c(NCc2ccco2)c(NCC(O)CN2CCOCC2)c1=O` (stereo unspecified), the INHIBITION is given as 53.33%.
In the case of `CCCS(=O)(=O)N1CCCN(CCCOC)CC1`, the INHIBITION is -14.94%.
For `Cc1c(C(C)NC2CCOCC2)cnn1-c1ccc(F)cc1F` (stereo unspecified), the INHIBITION worked out at 69.67%.
On to `O=C(NCc1ccoc1)Nc1cc(C(F)(F)F)c[nH]c1=O`, for which the INHIBITION is recorded as -7.02%.
Next, `CCCC1CCCN(C(=O)CCn2cccn2)CC1` (stereo unspecified): 63.68%; `Cc1ccc(CC(=O)N2CCCN(Cc3nccn3C)CC2)cn1`: 5.72%; `COc1ccc(CC(=O)N2CC[C@@H]3[C@H](CC2)N(C)CCS3(=O)=O)cc1`: 24.64%.
With `Fc1ccc(CN2CCC(c3nccnc3-n3ccnc3)CC2)cc1`, the INHIBITION came out at 16.87%.
With `Cc1cnn(CC2CN(Cc3cccnc3)CCO2)c1` (stereo unspecified), the INHIBITION is 41.76%.
For `COCC(NC(=O)c1cnn(C)c1)c1cccc(C(F)(F)F)c1` (stereo unspecified), the INHIBITION came to 31.38%.
On to `Cc1cnc(C(=O)NCC2CCOc3ccccc3C2)cn1` (stereo unspecified), for which the INHIBITION came out at 10.05%.
Next, `O=C(NCCc1nnc2n1CCCCC2)N1CCC2(CCCC2)CC1`: 55.36%; `Cn1cc(N2CCC(NC(=O)c3c(F)cccc3F)C2=O)cn1` (stereo unspecified): 31.98%; `O=C(NCCCn1nc2ccccn2c1=O)Nc1ccc(F)cc1F`: 4.96%.
Regarding `Cc1cc(C)n(C2CCCN(C(=O)Cc3cn4ccsc4n3)C2)n1` (stereo unspecified), the INHIBITION is recorded as 20.57%.
